# Compound activity as filed in PubChem.
# Shown are actives, neighbours in structure and some others; about 28% of the full set was active somewhere.
# Pyk2 oligo antag – antagonists of human Pyk2 oligomerization. Q293 cells, Pyk2 FERM NanoBiT luminescence; stronger effect = lower value. z-score (the deposit names both 25 µM and 10 µM). 99,000 compounds, 0.83% hits. AID 1347419. Q14289;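 active means Z-score of -3 or lower, scaled per plate to the spread of control and sample wells; inactive means z-score above -3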;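 further: negative z-score means lost luminescence so less FERM oligomerization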
# CYP2C19 act – cytochrome P450 2C19 (human) activation. P33261. AID 1025. 96,000 tested, under 10 active. recombinant CYP2C19, luciferin-H EGE luminescence; stronger effect = higher value; 0 = fully inhibited enzyme, 1 = untreated enzyme. activation factor at 5 µM;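 active means activation factor of at least 2 at 5 µM in the primary screen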
# CYP2C19 inhib – inhibitors of human CYP2C19 | P33261 | CYP2C19 Supersomes, luciferin-H EGE luminescence, 30 min | inhibition, % at 5 µM | 96,000 compounds, 21% hits;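 active means CYP2C19 inhibition above a set limit at 5 µM in the primary screen, cut at about 50% in these data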
# CYP2C9 inhib – human CYP2C9 inhibition; P11712; CYP2C9 Supersomes, luciferin-H conversion, luminescence; inhibition, % at 5 µM; 96,000 compounds, 20% hits; AID 777;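 active means blocking of liver enzyme CYP2C9 beyond about 50% at 5 µM, limit read from the data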
# Target sequence (P11712 whole entry, looked up): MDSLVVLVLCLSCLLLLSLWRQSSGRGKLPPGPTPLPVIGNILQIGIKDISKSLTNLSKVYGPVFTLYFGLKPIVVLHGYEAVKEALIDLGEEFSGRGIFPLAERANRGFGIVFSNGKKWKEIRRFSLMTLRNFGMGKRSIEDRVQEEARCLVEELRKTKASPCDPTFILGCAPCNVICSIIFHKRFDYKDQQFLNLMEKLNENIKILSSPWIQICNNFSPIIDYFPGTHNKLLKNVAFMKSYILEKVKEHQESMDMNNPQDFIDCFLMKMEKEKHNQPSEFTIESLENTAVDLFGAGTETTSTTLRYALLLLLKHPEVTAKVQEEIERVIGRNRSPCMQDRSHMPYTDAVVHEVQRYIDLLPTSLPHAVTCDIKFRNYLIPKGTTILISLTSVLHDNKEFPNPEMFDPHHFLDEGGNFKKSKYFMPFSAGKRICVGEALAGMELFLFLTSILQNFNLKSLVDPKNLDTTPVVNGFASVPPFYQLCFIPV
# CYP2C9 activ – increases human cytochrome P450 2C9 activity | recombinant CYP2C9, luciferin-H conversion, luminescence; stronger effect = higher value; factor 1 = untreated enzyme, 0 = blocked | AID 1024 | 96,000 compounds, 1.4% hits | P11712 | activation factor at 5 µM;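 active means activation factor of 2 or more for CYP2C9 at a 5 µM dose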
# Numbers stand for hits; . = inactive; / = no result given.
SMILES,Pyk2 oligo antag,CYP2C19 act,CYP2C19 inhib,CYP2C9 inhib,CYP2C9 activ
Cc1ccc(SCCNC(=O)c2ccccc2)cc1,.,.,.,.,.
CC1CCCCN1S(=O)(=O)c1ccc(C(=O)Nc2sccc2C(N)=O)cc1 (stereo not drawn),/,.,.,97.1,.
CN(c1nc2c(c(=O)n(C)c(=O)n2C)n1CC(=O)c1ccccc1)C1CCCCC1,.,.,.,66,.
Cc1cc(C(=O)CN2C(=O)NC3(CCCc4ccccc43)C2=O)c(C)n1Cc1cccs1 (stereo not drawn),.,.,.,.,.
COC(=O)/C(=C\C(=O)c1ccccc1)Nc1cccc(C(F)(F)F)c1,.,.,.,.,.
CCCCNC(=S)NNC(=O)c1ccoc1C,.,.,.,.,.
CCOC(=O)[C@@H]1CCNC[C@@H]1c1ccccc1,.,.,.,.,.
Cc1noc(C)c1CSc1ccccc1C(=O)Nc1nccs1,.,.,76,.,.
COc1ccc(OC)c(S(=O)(=O)Nc2ccc(C(C)=O)cc2)c1,.,.,.,.,.
O=C(Cn1cnc2ccccc2c1=O)N1CCN(Cc2ccc3c(c2)OCO3)CC1,.,.,.,.,.
COc1ccc2c(c1)C1C=CCC1C(c1cc3c(cc1Br)OCO3)N2 (stereo not drawn),.,.,70,75,.
COc1ccc(C(=O)Cn2nnc(-c3ccccc3NC(=O)c3ccco3)n2)cc1,.,.,.,.,.
CCSc1nc(-c2ccc(OC)cc2)n(-c2nc3ccccc3s2)n1,.,.,.,54.5,.
CCOc1ccc(N2CC(C(=O)NCCCN3CCOCC3)CC2=O)cc1 (stereo not drawn),.,.,.,.,.
COc1cccc(Oc2cn[nH]c2-c2ccc(O)cc2O)c1,.,.,98.2,96.6,.
O=C(Nc1ccc2oc(-c3ccccc3)nc2c1)c1ccncc1,.,.,.,.,.
O=C(CCCN1C(=O)c2ccccc2C1=O)Nc1ccc(S(=O)(=O)N2CCCCC2)cc1,.,.,63.4,94.2,.
COc1ccc(OC)c(Nc2nc(-c3sc(C)nc3C)cs2)c1,.,.,85,80,.
O=S(=O)(NCCCCCNS(=O)(=O)c1ccccc1)c1ccccc1,.,.,.,.,.
CC(C)(C)C1=Nn2c(nnc2-c2ccccn2)SC1,.,.,.,.,.
CCc1ccc(-c2csc3ncn(CC(=O)N4CCOCC4)c(=O)c23)cc1,.,.,.,.,.
FC(F)(F)c1cccc(NC(=S)NCc2ccccc2)c1,.,.,63,.,.
Cn1c(=O)c2c(nc(CN3CCC(C(N)=O)CC3)n2CCCc2ccccc2)n(C)c1=O,.,.,59.3,70.7,.
COC(=O)Nc1ccc(C)c2nsnc12,.,.,.,.,.
CCN1CCN(c2nc3ccccc3nc2C(C#N)C(=O)OCc2ccccc2)CC1 (stereo not drawn),.,.,82,57,.
SMILES,Pyk2 oligo antag,CYP2C19 act,CYP2C19 inhib,CYP2C9 inhib,CYP2C9 activ
CC(OC(=O)c1nsc(Cl)c1Cl)C(=O)NCc1cccs1 (stereo not drawn),.,.,.,.,.
CCCS(=O)(=O)Nc1cc(C(F)(F)F)ccc1OCCOC,.,.,50,.,.
COc1ccc(OC)c(-n2c(SC)nnc2-c2c[nH]c3ccccc23)c1,/,.,78,68,.
O=C(CS(=O)(=O)c1ccccc1)Nc1nc(-c2ccccc2)cs1,.,.,76,98,.
CN1CCCN(C(=O)c2ccc(Cl)c(S(=O)(=O)N(C)c3ccccc3)c2)CC1,.,.,.,.,.
CC(C(N)=O)N1C(=O)c2cccc3cccc1c23 (stereo not drawn),.,.,.,.,3.2
N#CC1=C(N)Oc2c(ccc3cccnc23)C1c1cccnc1 (stereo not drawn),.,/,/,/,/
Cc1cc(C)n(C(=O)CN2C(=O)COc3ccccc32)n1,.,.,80.0,56.9,.
CC1CC(C)CN(S(=O)(=O)c2ccc(NC(=S)NC(=O)c3ccccc3)cc2)C1 (stereo not drawn),.,/,/,/,/
